Source: PubChem
In the library only some 6.5% were active in any assay of this set; here they are far more common.
TGFb SMAD3 inh: inhibitors of TGF-b signaling. AID 588855. 410,000 compounds, 1.2% hits. Potency, µM (highest dose often 46.1 µM), for inactives: top-dose activity, negative = inhibition, most hits filed as inhibitors. HepG2 CAGA-GFP TGF-b/SMAD3 reporter, GFP fluorescence, 18 h; TGF-beta stimulated, 500 pg/mL final; further: potency means the concentration at half of the fitted maximal effect; on the % scale 0 is the no-effect control and ±100 the full control effect; nearly all actives have a fitted effect of over 65% in size
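HEPG2 CAGA-GFP reporter cells (1000/well, DMEM with 1% FBS) received compounds, then recombinant TGF-beta at 500 pg/mL final for 18 hours at 37 degrees C. Per-cell GFP summed per well was normalised to unstimulated and stimulated DMSO controls before curve fitting.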
Giardia killer: Giardia lamblia killing; Giardia lamblia trophozoite viability; activity change, % at 7.66 µM, hits read low; 340,000 compounds, 0.15% hits; AID 540267; in the data active means activity change below about -80%; inconclusive means between about -30% and that limit;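 further: parasites exposed to compound for two days anaerobically before the ATP read; on the % scale 0 is the no-effect control and ±100 the full control effect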
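Media and compound were dispensed first, then trophozoites at 100 cells/well; plates sat 48 hrs at 37 deg C without oxygen before ATP luminescence reagent was added and read after 15-30 min at room temperature.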
HT1080 IDH1KD tx: HT-1080 IDH1 knockdown cell toxicity (counter line); HT-1080 IDH1 knockdown viability, ATP luminescence, 48 h; Potency, µM (top dose mostly 46.1 µM), inactives show at the top dose activity, negative = toxicity, hits mostly cytotoxic; 360,000 compounds, 2% hits; AID 686971;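 further: potency means the concentration at half of the fitted maximal effect; 0% = DMSO wells and -100% = cell-free medium wells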
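CellTiter-Glo luminescence after 48 h compound exposure at 37 degrees C of IDH1-knockdown HT-1080 cells in 5% FBS RPMI. %Activity scaled between DMSO wells and cell-free media wells, with curves fitted and assigned curve classes.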
HepG2 tox: kills HepG2 cells in TGF-b inhibitor counter-screen. Potency, µM (series often up to 46.1 µM), without a hit: at the top dose activity change, negative = cytotoxicity, usual class: cytotoxic. AID 588856. HepG2 CAGA-GFP viability, ATP luminescence, 18 h. 410,000 compounds, 0.76% hits; further: potency means the concentration at half of the fitted maximal effect
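HepG2 CAGA-GFP cells (1000/well, DMEM with 1% FBS) received compound, then TGF-beta at 500 pg/mL final, and were incubated 18 hours at 37 degrees C. Viability was read by CellTiter-Glo luminescence. Media-only wells were set as complete cell-killing and DMSO as no toxicity.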
IL-1B inflam inh: inflammasome signaling inhibition, IL-1 beta readout | 360,000 compounds, 4.7% hits | activity change, % at 57.5 µM | THP-1 LPS/ATP IL-1B secretion, AlphaLISA, 16 h; hits give low values; in the data active means activity change below about -50%; inconclusive means mostly about -30% to -49%; further: on the % scale 0 is the no-effect control and ±100 the full control effect
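Secreted IL-1B measured by AlphaLISA bead assay after 16 h compound exposure of THP-1 cells; compounds (final up to 57.5 uM) added 1 h before LPS (250 ng/mL) and ATP (1.25 mM) stimulation; lower signal means less secretion.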
HT1080-NT tox: kills 2HG-producing HT-1080-NT fibrosarcoma cells; HT-1080-NT fibrosarcoma viability, CellTiter-Glo ATP luminescence, 48 h; Potency, µM (series often up to 46.1 µM), for the others: at the top dose activity, negative = less viability, actives largely listed as cytotoxic; 360,000 compounds, 1.6% hits; AID 686970;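 further: NT is the 2HG producing partner of a matched IDH1 knockdown line; potency means the concentration at half of the fitted maximal effect; 0% = DMSO-treated cells and -100% = media-only wells without cells; nearly all actives have a fitted effect of over 55% in size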
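750 cells/well, RPMI + 5% FBS; 2 h settle, compound pin-transfer, 48 h at 37 degrees C. CellTiter-Glo 10 min RT, luminescence. Normalized to DMSO and media-only wells.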
* marks the source's active call; other numbers are inactive results; ? = inconclusive; nt = not tested or not shown; ! = not confirmed by another sample; [ ] = remark or other dose. Unless noted, the call rests on the fitted dose curve; in most records, active means well fitted curve in the direction sought with a large enough effect; inconclusive means small, poorly fitted or top-dose-only effect, or another doubt; inactive means no such curve, though single readings can be large; an effect the other way counts as inactive or inconclusive.

SMILES	TGFb SMAD3 inh	Giardia killer	HT1080 IDH1KD tx	HepG2 tox	IL-1B inflam inh	HT1080-NT tox
CCc1ccccc1N1CC(c2nc3ccccc3n2CCC2CCCCC2)CC1=O (stereo not given)	?	nt	nt	10µM*	nt	nt
O=C1Nc2c(c(=O)[nH]c(=O)n2-c2ccc(F)cc2)C1(NS(=O)(=O)c1ccccc1)C(F)(F)F (stereo not given)	-2%	-1	19%	7%	6	24%
CCCCC(=O)OC1=C(C(=O)c2ccccc2)N(C)S(=O)(=O)c2ccccc21	18µM*	nt	nt	-31%	nt	nt
O=C(N/N=C/C(Br)=C/c1ccccc1)c1n[nH]c2c1CCC2	-10%	3	7.9µM*	-20%	-12	?
CC(/C=C/c1ccc(N(C)C)cc1)=N/N=C1/NC(=O)CC(C(=O)Nc2ccc(Cl)cc2)S1 (stereo not given)	10µM*	35	16µM*	-38%	-6	?
Cc1cc(C(=O)Nc2sc3c(c2C#N)CCC(C)C3)cs1 (stereo not given)	17%	?	-4%	-17%	-25	5%
CCC(C)N=C1Sc2nc3ccc(C)cc3cc2CN1CCOC (stereo not given)	3%	-13	-3%	-1%	-83*	-2%
CCOc1ncccc1C(=O)N=c1sccn1C	-3%	32	3%	-13%	9	3%
COc1ccc(C2CC(c3ccc4ccccc4c3)=NN2C(=O)CN2C(=O)CCC2=O)cc1 (stereo not given)	-10%	11	-8%	-16%	?	-1%
Cc1cc(Nc2cccc(F)c2)nc(-c2ccccc2O)n1	?	1	?	11µM*	-61*	?
O=C1C=C(Nc2ccc(F)cc2)c2ccccc2C1=O	4µM*	4	?	4.5µM*	0	?
c1ccc2n[nH]nc2c1	-1%	-17	9%	8%	4	3%
COC(=O)[C@H]1C[C@H](OC(=O)NCc2ccco2)[C@@]2(O)CN(S(=O)(=O)c3ccc(C)cc3)CC2[C@H]1C(=O)OC (stereo not given in full)	-4%	nt	9%	-22%	-64*	3%
Cc1ccc(N=Nc2ccc(O)c3ncccc23)cc1C	3%	-27	?	-14%	103	?
CCn1cc(C(=O)N2CCN(c3cccc(C)c3C)CC2)c2cc(OC)c(OC)cc2c1=O	10µM*	nt	nt	-10%	nt	nt
Oc1cccc(Nc2c3ccccc3nc3ccccc23)c1	?	-2	?	-43%	-25	?
COc1ccccc1/C=C/C1(C(=O)NC2CCCC2)CC(=O)N1c1ccccc1 (stereo not given)	?	11	?	8%	97	16µM*
ClC(Cl)c1nnc(-c2ccccc2)c(-c2c[nH]c3ccccc23)n1	13µM*	-19	0%	-57%	0	4%
COc1ccc(C(=O)N/N=C(\C)c2ccccn2)cc1OC	?	25	10µM*	-48%	-79*	-27%
COCCNc1ccc(-c2nc(-c3ccncc3)no2)cc1[N+](=O)[O-]	3%	nt	nt	1%	nt	nt
FC(F)(F)c1cccc(Nc2cc(-c3ccccc3)nc3ncnn23)c1	-3%	0	4%	-2%	-5	7%
CCn1c2ccc(C)cc2c2nnc(NN)nc21	14µM*	-11	-17%	-30%	-9	-5%
CCN1CCN(Cc2ccc(NC(=O)c3ccc(C)c(NC(=O)c4ccc5n[nH]nc5c4)c3)cc2C(F)(F)F)CC1	?	-6	-7%	-26%	-7	-3%
Cc1ccc(N(Cc2cc(=O)[nH]c3ccccc23)C(=O)CCl)c(C)c1	18µM*	-9	5.2µM*	22µM*	-105*	4.6µM*
COc1ccc(NC(=O)C/C(C)=N/NC(=O)c2cccs2)c([N+](=O)[O-])c1	-13%	66	-6%	-21%	-8	-7%
SMILES	TGFb SMAD3 inh	Giardia killer	HT1080 IDH1KD tx	HepG2 tox	IL-1B inflam inh	HT1080-NT tox
COc1cc(CNCC(C)C)cc(Br)c1OCC(=O)Nc1ccccc1	4%	27	-26%	-62%	-7	-23%
COc1cccc(C(=O)Nc2cccc(-c3ccc4nncn4n3)c2)c1OC	-1%	-8	-3%	-10%	23	-2%
COc1ccc(CN2CCNC(=O)C2CC(=O)N(C)Cc2nonc2C)c(F)c1 (stereo not given)	-10%	-2	9%	13%	1	6%
CN(C)c1ccc(/C=C/c2ccc3ccccc3[n+]2C)cc1	2.2µM*	-18	1.3µM*	7.1µM*!	-107*	?
CCc1ccc(OC)c(S(=O)(=O)Nc2ccc(Cc3ccncc3)cc2)c1	?	2	?	-19%	-76*	?
O=C(O)c1ccc(O)c2ncccc12	-16%	nt	nt	-15%	nt	nt
CC(=O)Nc1nonc1-c1nc2ccccc2n1Cc1ccccc1	39%	6	12µM*	4%	17	16µM*
Cc1cc(C)cc(N2C(=O)CC(Sc3nnnn3-c3ccccc3)C2=O)c1 (stereo not given)	-10%	-8	2.5µM*	-95%	-17	7.1µM*
COc1ccc(-c2oc3ncnc(NCCCN(C)C)c3c2-c2ccc(OC)cc2)cc1	?	-15	?	-101%	-64*	?
O=C(c1ccco1)N1CCN(Cc2ccccc2Br)CC1	-8%	9	?	-5%	-17	-1%
C/C(=N\NC(=O)C(=O)Nc1c(C)n(C)n(-c2ccccc2)c1=O)c1ccncc1	6%	-10	7%	16%	22	8%
Cc1ccc(CNCC2CCCO2)s1 (stereo not given)	-1%	11	0%	-13%	40	0%
O=C(CCCCN1CCCCC1)c1ccccc1	0%	-9	12%	-20%	-6	3%
Cn1c2c(c(=O)n(C)c1=O)C(C(F)(F)F)(C(F)(F)F)N=C(c1ccccc1Cl)N2	-19%	-8	-7%	-24%	22	-17%
Cc1cc(N2CCN(C)CC2)nc2ccc(NC(=O)c3ccc4c(c3)OCO4)cc12	-8%	-7	?	-57%	-54*	?
CCn1ncc(C2=NOC(C(=O)Nc3ccc(C)cc3)C2)c1C (stereo not given)	4%	11	-13%	-6%	48	4%
CC(=O)c1ccc(N2CCN(C(=O)CCC(=O)Nc3ccc4nc(N5CCN(C)CC5)cc(C)c4c3)CC2)cc1	-1%	21	23µM*	-18%	-19	-27%
Cc1ccc(C(=O)NNc2c3ccccc3nc3ccccc23)cc1	-11%	-5	?	-13%	-98*	-14%
Cc1ccc(C(=O)c2cc([N+](=O)[O-])ccc2N2CCOCC2)cc1	-2%	4	7.3µM*	0%	36	5.2µM*
Cc1ccccc1-c1nc(-c2ccc(NC(=O)c3ccc4c(c3)OCO4)cc2)no1	?	-23	?	-3%	-3	?
